A selection: hits, their analogues and other compounds. The true share with any hit is near 2.1%.
PGE2 EP2 inh – EP2 receptor (human) inhibition. P43116. C6 glioma cells expressing human EP2, cAMP TR-FRET; cells stimulated with saturating PGE2. inhibition, % at 25 µM. 0.52% of 260,000 active. AID 1422;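 active means percent inhibition above 40 after rounding to a whole number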;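 further: rat C6 glioma host cells with rolipram phosphodiesterase inhibitor present; the protocol text gives 20 µM as final concentration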
Target sequence (P43116 whole entry, looked up): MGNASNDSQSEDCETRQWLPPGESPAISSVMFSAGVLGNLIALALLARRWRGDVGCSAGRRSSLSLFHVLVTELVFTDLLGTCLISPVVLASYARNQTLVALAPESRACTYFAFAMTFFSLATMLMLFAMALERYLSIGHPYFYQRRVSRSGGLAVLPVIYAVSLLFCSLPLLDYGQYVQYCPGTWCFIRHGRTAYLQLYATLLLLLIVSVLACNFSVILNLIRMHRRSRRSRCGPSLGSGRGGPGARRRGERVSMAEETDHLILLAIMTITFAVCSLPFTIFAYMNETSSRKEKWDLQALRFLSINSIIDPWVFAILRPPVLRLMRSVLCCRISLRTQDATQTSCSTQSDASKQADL
CHT inh – inhibits the human high affinity choline transporter; B-score at 10 µM; 0.86% of 310,000 active; AID 488975; CHT-expressing cells, membrane potential dye, choline response; hits give low values;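 active means B-score over 3 SD under the library average, and starting fluorescence ratio not unusually high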;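 further: choline stimulus applied at its EC90 after an EC20 pre-addition; B-score computed on integrated fluorescence ratio after choline addition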
EP2 modulator – modulates human prostaglandin E2 receptor EP2 signaling; P43116; EP2-expressing cells, cAMP HTRF FRET, PGE2 co-stimulation; induction, % at 25 µM; 0.83% of 260,000 active; AID 940;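 active means compounds whose cAMP rise, as percent of the full-agonist control response, exceeds 60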;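 further: rat C6 glioma line stably carrying human EP2 under a CMV promoter; the protocol text gives 20 µM as final concentration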
CHT allo act – allosterically activates the human high affinity choline transporter | AID 488977 | CHT-expressing cells, membrane potential dye, choline EC20; hits give high values; LV-AA mutant CHT in HEK293 cells | Q9GZV3 | 0.49% of 310,000 active | B-score at 10 µM;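 active means initial fluorescence not abnormally high and integrated response B-score, plate-corrected, over 3 SD above library mean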
Each line names hits and unclear results; the compound was inactive in the other large screens; ! = not active in a repeat.

CC(C)C(c1nnnn1C1CCCCC1)N1CCCCCC1 (configuration not stated)	none (no result: CHT inh, CHT allo act)
COC(=O)c1ccc(NC(=O)C2CCN(S(=O)(=O)c3ccc(OC)c(C)c3)CC2)cc1	none (no result: CHT inh, CHT allo act)
O=C(CSc1nnc(-c2ccncc2)o1)N(C1CCCCC1)C1CCCCC1	none (no result: CHT inh, CHT allo act)
COc1ccc(/C(O)=C2/C(=O)C(=O)N(CCN(C)C)C2c2cc(OC)ccc2OC)c(C)c1 (configuration not stated)	none (no result: CHT inh, CHT allo act)
COCC(C)NC(=O)CCSc1nc(-c2ccc3c(c2)OCO3)cc(C(F)(F)F)n1 (configuration not stated)	none (no result: CHT inh, CHT allo act)
CCOC(=O)Cc1csc(NC(=O)CCC(=O)O)n1	none
COc1cccc(C2=NN(C(=O)c3ccccc3)C(O)(C(F)(F)F)C2)c1 (configuration not stated)	EP2 modulator 64 (no result: PGE2 EP2 inh)
CCn1c(C)nnc1SCC(=O)Nc1ccc(OC)cc1OC	none (no result: CHT inh, CHT allo act)
CCN1CCN(S(=O)(=O)c2ccc(OC)c(Cl)c2Cl)CC1	none (no result: CHT inh, CHT allo act)
O=C1C(SCCO)=C(SCCO)C(=O)c2ccccc21	PGE2 EP2 inh 43.0
COc1cccc(-c2nc(-c3ccccc3)c(-c3ccccc3)[nH]2)c1OCC(=O)O	CHT inh -6.6 (no result: PGE2 EP2 inh, EP2 modulator)
CC(=O)N(c1ccccc1C)C1CCCC1	none
Cc1ccc(NC(=O)c2cccc(Cl)c2)nc1	none
C[n+]1c(/C=C/c2ccc3c(c2)OCO3)ccc2ccccc21	none
CCCc1cc2c(=O)c(-c3ccccn3)coc2cc1OC	none
CCSc1nc2sc3c(c2c2nnc(SCC(=O)NCc4ccco4)n12)CCCC3	PGE2 EP2 inh 49 (no result: EP2 modulator)
CCOc1ccccc1NC(=O)CSc1nc(C)nc2sc(C)c(C)c12	EP2 modulator 72.6 (no result: CHT inh, CHT allo act)
CCN(C(=O)C1CC1)c1nc(-c2cc(OC)ccc2OC)cs1	EP2 modulator 65.3 (no result: CHT inh, CHT allo act)
CCOc1ccc2nc(Cl)c(CN(C(=O)c3cnccn3)C3CCCC3)cc2c1	none
C=CCn1cc(/C=C2\SC(=O)N(C)C2=O)c2ccccc21	none (no result: CHT inh, CHT allo act)
Cc1ccc(S(=O)(=O)O[C@H]2C[C@@H](C(C)(C)C)CC[C@@H]2c2ccccc2)cc1	PGE2 EP2 inh 43 (no result: CHT inh, CHT allo act)
C=CCSc1nc2ccccc2c(=O)n1C1CCOC(C)(C)C1 (configuration not stated)	EP2 modulator 76
CCCCn1c(CN2CCN(C(=O)OCC)CC2)nc2c1c(=O)[nH]c(=O)n2C	none
CCOc1ccccc1NC(=O)CSc1nc(C2CC2)nc2sc(C)c(C)c12	EP2 modulator 60.8 (no result: CHT inh, CHT allo act)
O=C(O)c1ccc2c(c1C(=O)O)C(=O)OC2(c1ccc(O)cc1)c1ccc(O)cc1	PGE2 EP2 inh 44 (no result: CHT inh, CHT allo act)
N#Cc1c(SCC(=O)O)nc(-c2ccccc2)c2c1CCCC2	PGE2 EP2 inh 44.7
CNc1nc2c(N)ncnc2n1[C@H]1O[C@@H](CO)[C@H](O)[C@@H]1O	CHT inh -7.59 (no result: PGE2 EP2 inh, EP2 modulator)
O=C(Nc1ccccc1)NC1CC2CCC(C1)N2Cc1nnnn1Cc1ccco1 (configuration not stated)	none (no result: CHT inh, CHT allo act)
CC1(C)Cc2ccccc2C(C(=O)Nc2ccccc2Cl)N1 (configuration not stated)	EP2 modulator 62.8 (no result: CHT inh, CHT allo act)
Cc1oc(C(C)(C)C)cc1C(=O)Nc1cccc(/C=C\C(=O)O)c1	none
Cc1ccc2[nH]c3c(c2c1)CN(C(=O)CN1CCSCC1)CC3	none (no result: CHT inh, CHT allo act)
O=C(NC1CCCCC1)C(c1ccccc1F)N(Cc1ccco1)C(=O)Cc1cccs1 (configuration not stated)	EP2 modulator 63 (no result: CHT inh, CHT allo act)
Cc1ccc(-c2nn(C(C)(C)C)c3ncnc(NS(=O)(=O)c4ccc([N+](=O)[O-])cc4)c23)cc1	EP2 modulator 61.5
CCN(CC(=O)NCc1ccc(F)cc1)Cc1cc(=O)n2ccsc2n1	none
COc1ccc(-c2ccnc(SCC(=O)Nc3nc4c(s3)CCCC4)n2)cc1	none (no result: CHT inh, CHT allo act)
C/C(Cl)=C\CSc1nc2c(c(=O)[nH]c(=O)n2C)n1Cc1cccc(C)c1	EP2 modulator 86 (no result: CHT inh, CHT allo act)
O=C(CN1CCOCC1)Nc1sc2c(c1C(=O)c1cccc(F)c1)CCC2	EP2 modulator 68.3 (no result: CHT inh, CHT allo act)
Cc1ccc(-n2c(C)cc(=O)cc2C)cc1[N+](=O)[O-]	CHT inh -8.3 (no result: PGE2 EP2 inh, EP2 modulator)
c1cncc(-c2noc(C34CC5CC(CC(C5)C3)C4)n2)c1	EP2 modulator 63
CC1(C)S[C@H]2[C@H](NC(=O)Cc3ccccc3)C(=O)N2[C@@H]1C(=O)O	PGE2 EP2 inh 49 (no result: CHT inh, CHT allo act)
CC(C)N(C(=O)c1ccccc1-c1ccccc1)C(C)C	EP2 modulator 62.7
COC1=CC(=O)C(O)=C(CCCCCCC/C=C/CCCCCCCC2=C(O)C(=O)C=C(OC)C2=O)C1=O	PGE2 EP2 inh 54.5 (no result: EP2 modulator)
CCOc1cc(C2C(C(=O)OC)=C(C)NC(C)=C2C(=O)OC)ccc1OCC#N	none (no result: CHT inh, CHT allo act)
O=C(Cn1c(-c2cccs2)cc2cccnc21)NCc1cccnc1	none (no result: CHT inh, CHT allo act)
O=C(COc1ccc2ccccc2c1)NNC(=O)Cc1ccccc1	PGE2 EP2 inh 63
O=C(c1cccs1)N1N=C(c2ccc(O)cc2)CC1c1ccccc1 (configuration not stated)	EP2 modulator 65
CCOC(=O)c1sc(N2C(=O)C(=O)/C(=C(\O)c3ccc(OC)cc3C)C2c2cccnc2)nc1C (configuration not stated)	PGE2 EP2 inh 54 (no result: CHT inh, CHT allo act)
CCOc1ccccc1NC(=O)CSc1ncnc2sc3c(c12)CCC(C)C3 (configuration not stated)	EP2 modulator 65.3 (no result: CHT inh, CHT allo act)
Nc1cc(N)nc(SCC(=O)O)n1	none (no result: CHT inh, CHT allo act)
CCn1c(=O)c(C(=O)NCc2ccccc2OC)c(O)c2ccccc21	EP2 modulator 62
CS(=O)(=O)c1sc2nc(-c3cccs3)cc(-c3ccccc3)c2c1N	PGE2 EP2 inh 49
CCCN1CCC(CNC(=O)c2[nH]nc(-c3ccccc3)c2C)CC1	none (no result: CHT inh, CHT allo act)
COc1ccc2c(c1)C(SCC(=O)NCCc1ccccc1)CC(C)(C)O2 (configuration not stated)	CHT inh -6.4 (no result: PGE2 EP2 inh)
CCOC(=O)CSc1nc2ccccc2c(=O)n1CC1CCCC1	EP2 modulator 62
Cn1cc(CC(=O)N2CCC(n3nnc(-c4ccc(F)cc4)n3)CC2)c2ccccc2c1=O	none (no result: PGE2 EP2 inh, CHT inh, CHT allo act)
COC(=O)/C=C1\OC(c2ccccc2)=CC1=O	PGE2 EP2 inh 124
COC(=O)CSc1nc2sc3c(c2c(=O)n1-c1ccccc1)CCN(C)C3	none
COc1ccc(CSC(=N)N)cc1[N+](=O)[O-]	none
COc1ccc(C2=CC3=C(Br)C(=O)C(C)(O)C(=O)C3=CO2)cc1 (configuration not stated)	PGE2 EP2 inh 134
c1ccc(-c2ccc(-c3nccc4ccccc34)[nH]2)cc1	none (no result: CHT inh, CHT allo act)
CN(CC(=O)Nc1ccccc1Sc1ccccc1)C1CCCCC1	EP2 modulator 64
COc1cc2cc(C(c3nnnn3C(C)(C)C)N3CCc4ccccc43)c(=O)[nH]c2cc1OC (configuration not stated)	PGE2 EP2 inh 150
COc1cccc(N(CC(=O)NCc2ccco2)S(=O)(=O)c2ccc(C)cc2)c1	none (no result: CHT inh, CHT allo act)
CCOC(=O)c1c(C)[nH]sc1=S	EP2 modulator 64 (no result: PGE2 EP2 inh, CHT inh, CHT allo act)
CC(=O)Oc1ccccc1C(=O)NCCN1CCOCC1	none (no result: CHT inh, CHT allo act)
